Molecules are shown by their SMILES. The whole screen tested about 340,000 compounds, of which about 1,000 (0.29%) were called active. Cut-off read from the data, not from the text of the source: inconclusive = inhibition above about 29% without an active follow-up result; inactive = below that. Not all results are given here. Results with a measured potency or affinity are listed apart.

In this assay the target is Genome polyprotein (Dengue virus type 2 (strain 16681-PDK53)) (UniProt P29991). The assay can be described thus: Dengue-2 NS5 methyltransferase inhibitors, primary screen, biochemical, confirmation dose response (AID 588689). The conditions noted are these: Dengue-2 NS5 methyltransferase capping enzyme assay, at 25 µM, stronger effect = higher value.
[1] abbreviates: measured here: pilot screen replicate inhibition.

A word on the inhibition: it is the drop in the measured response relative to a control, in per cent. Regarding `COCCN(C(=O)COC(=O)C(c1ccccc1)c1ccccc1)c1c(N)n(Cc2ccccc2)c(=O)[nH]c1=O`, the inhibition was 0% (inactive).

On to `CCC(C(=O)OCC(=O)N(C)c1c(N)n(Cc2ccccc2)c(=O)[nH]c1=O)c1ccccc1` (centres undefined), for which the inhibition is -2.91% (inactive).

In the case of `COc1cccc(N2C(=O)Nc3ccc(Br)cc3C2(O)C(=O)NCCCOC(C)C)c1` (centres undefined), the inhibition is -4.76% (inactive).

On to `Cc1cc(C)c(C)c(S(=O)(=O)NCCN2CCOCC2)c1C`, for which the inhibition is 6.21% (inactive).

Turning to `COC(=O)c1ccc(CSC2=NC[C@@H]3[C@@H]4C(=O)N(C)C(=O)[C@@H]4[C@](C)(C(=O)OC)N23)cc1`, the inhibition was -0.66% (inactive). Moreover, under setting [1], the inhibition was found to be 1.52%.

As for `CCOc1ccc(C(=O)NCC(=O)NCCCSc2ccccc2)cc1OCC`, the inhibition is -5.91% (inactive).

In the case of `CCOC(=O)N1CCN(CC(=O)c2ccc(O)c(C)c2O)CC1`, the inhibition is 0.45% (inactive).

`COc1ccccc1/C=C1/C(=O)N(c2ccc([N+](=O)[O-])cc2)N=C1C`: the inhibition was 3.11% (inactive).

Turning to `CC1=NN(c2ccccc2)C(=O)/C1=C\c1cc(C)n(C)c1C`, the inhibition was 0% (inactive).

For the compound `CC1=NN(c2ccccc2)C(=O)/C1=C\c1cn(-c2ccccc2)nc1C`, the inhibition was 3.59% (inactive).

`CC1=NN(c2ccccc2)C(=O)/C1=C\c1ccc(Br)s1`: the inhibition was -0.88% (inactive).

As for `COc1ccc(/C=C2/C(=O)N(c3ccccc3)N=C2C)cc1Br`, the inhibition is 18.3% (inactive).

Turning to `CC1=NN(c2ccccc2)C(=O)/C1=C\N(O)c1ccccc1`, the inhibition is 1.98% (inactive). The inhibition under setting [1] was -1.18%.

For `OCCC1CN(Cc2cc3c(cc2Cl)OCO3)CCN1Cc1ccccc1` (centres undefined), the inhibition is 1.46% (inactive).

As for `CCN(CC)S(=O)(=O)c1cc(NC(=O)CSc2nnc(N)s2)ccc1C`, the inhibition was 0.37% (inactive).

As to `COc1ccc(C(=O)NC(=S)Nc2cccnc2)cc1[N+](=O)[O-]`, the inhibition was 6.37% (inactive).

With `CC(C)C(=O)NNS(=O)(=O)c1ccccc1[N+](=O)[O-]`, the inhibition is -1.48% (inactive).

With `Cc1nn(-c2ccc(F)cc2)c(Cl)c1C(=O)N(C)CC(=O)Nc1cccc(F)c1`, the inhibition was -5.05% (inactive).

Take `CCCC(=O)N(c1ccc(C(=O)O)cc1)c1nc(-c2ccccc2)c(C)s1`: the inhibition was -13.9% (inactive).

Take `Cc1c(Br)c(=O)oc2c(Br)c(O)ccc12`: the inhibition is -1.45% (inactive).

As for `Cc1c(Br)c(=O)oc2c(Br)c(O)c(O)cc12`, the inhibition was 6.73% (inactive).

Regarding `CCOC(=O)C(=O)NNc1ccccc1OC`, the inhibition is -3.11% (inactive).

As for `Cc1ccc(Cc2c(-c3ccc(Cl)cc3)nc3ccc(Cl)cn23)cc1`, the inhibition was 7.95% (inactive).

`COc1ccc(/C=C2/C(=O)ON=C2C)cc1Cl`: the inhibition was 5.23% (inactive).

For `CCOc1cc(/C=C2/C(=O)ON=C2C)cc(Br)c1O`, the inhibition is -74.3% (inactive).

Consider `C#CCOc1ccc(Cl)cc1/C=C1/C(=O)ON=C1C`, for which the inhibition was 10.6% (inactive).

As to `COc1ccc(/C=C2/C(=O)ON=C2C)cc1Br`, the inhibition is 17.8% (inactive).

For the compound `C#CCOc1c(Cl)cc(/C=C2/C(=O)ON=C2C)cc1OC`, the inhibition was 19.6% (inactive).

As to `S=C(NCCc1c[nH]c2ccccc12)NC1CC1`, the inhibition was 2.32% (inactive).

In the case of `N#C/C(=C\c1ccc([N+](=O)[O-])cc1)C(=O)Nc1ccccc1O`, the inhibition was 8.94% (inactive).

On to `Brc1ccc(-c2nnc3n2CCCCC3)cc1`, for which the inhibition is -4.77% (inactive).

Turning to `Cc1ccccc1CSCCNC(=O)COc1ccc(Cl)cc1`, the inhibition is -3.24% (inactive).

As to `Cc1occc1C(=O)NNC(=O)c1ccccc1[N+](=O)[O-]`, the inhibition is 1.62% (inactive).

For `CCC(=O)N1CCc2cc(Br)cc(S(=O)(=O)NCc3ccco3)c21`, the inhibition was 0% (inactive).

On to `O=C1OC(c2ccc(Cl)cc2)/C(=C(/O)c2ccccc2)C1=O` (centres undefined), for which the inhibition is 28.1% (inactive).

Take `CC(=O)C1=C(O)C(=O)OC1c1ccc(Cl)cc1` (centres undefined): the inhibition is -3.11% (inactive).

Take `CC(=O)C1=C(O)C(=O)OC1c1ccc(C)cc1` (centres undefined): the inhibition is -9.38% (inactive).

In the case of `O=C(O)c1ccccc1C(=O)c1ccc(Cl)cc1`, the inhibition was 1.15% (inactive).

With `CC(=O)Nc1ccc(S(=O)(=O)N2CCC(N3CCCCCC3)CC2)cc1`, the inhibition was -3.4% (inactive).

On to `CCOc1ccc(NC(=O)C2=NN(c3ccccc3)C(=O)CC2)cc1S(=O)(=O)N1CCCCC1`, for which the inhibition is -4.38% (inactive).

Take `COc1cccc(N2CC(O)Cn3c2nc2c3c(=O)[nH]c(=O)n2C)c1` (centres undefined): the inhibition is -3.08% (inactive).

In the case of `COc1ccc(NC(=O)c2ccc(S(=O)(=O)N3CC(C)OC(C)C3)cc2)cc1` (centres undefined), the inhibition is 3.36% (inactive).

As for `CN(CC(=O)Nc1ccc(S(=O)(=O)N(C)C)cc1)Cc1ccc(C(F)(F)F)cc1`, the inhibition was 2.22% (inactive).

As for `Nc1ccc(N=Nc2ccccc2)cc1[N+](=O)[O-]`, the inhibition is -3.11% (inactive).

In the case of `Nc1ccc(-c2ccc(N)c([N+](=O)[O-])c2)cc1[N+](=O)[O-]`, the inhibition was -9.54% (inactive).

With `COc1cc(CN(C)Cc2cccc3ccccc23)cc([N+](=O)[O-])c1O`, the inhibition was 11.1% (inactive). For the same compound, the inhibition under setting [1] came to 0.595%.

Regarding `O=C(c1cc(O)c(O)c([N+](=O)[O-])c1)c1ccccc1F`, the inhibition was -7.33% (inactive).

For the compound `O=[N+]([O-])c1ccccc1N=Nc1ccc(O)cc1`, the inhibition was 0% (inactive).

Regarding `O=[N+]([O-])c1cccc(C=Nc2cccc3ccccc23)c1O`, the inhibition was 14.3% (inactive).

Regarding `Cc1cc(Nc2ccccc2C(=O)O)n2ncnc2n1`, the inhibition was 6.29% (inactive).

For the compound `Cn1c(N)c(S(=O)(=O)N2CCN(c3ccccc3F)CC2)c(=O)n(C)c1=O`, the inhibition is -7.15% (inactive).

Regarding `CC(C)CC(=O)Nc1ccc(C(=O)COC(=O)C2CCC2)cc1`, the inhibition was -0.65% (inactive).

With `O=C1C2C3C=CC(C4CC34)C2C(=O)N1Cc1ccco1` (centres undefined), the inhibition is -2.18% (inactive).

Consider `CSCCC(NS(=O)(=O)c1ccc(F)cc1)C(=O)NCc1ccc(S(N)(=O)=O)cc1` (centres undefined), for which the inhibition was 3.04% (inactive).

`C=CCn1c(SCC(=O)NC2CCCC2)nnc1-c1ccncc1`: the inhibition is -3.89% (inactive).

On to `CCc1ccc(S(=O)(=O)Nc2ccccn2)cc1`, for which the inhibition was -5.27% (inactive). For the same compound, the inhibition under setting [1] was -6.09%.

In the case of `Cc1cc(C)c(S(=O)(=O)/N=C2\C=C(NS(=O)(=O)c3ccccc3)C(=O)c3ccccc32)c(C)c1`, the inhibition is 25.3% (inactive).

As for `Cc1ccc(NC2=C/C(=N/S(=O)(=O)c3cccs3)c3ccccc3C2=O)cc1`, the inhibition is 1.1% (inactive).

For the compound `Cc1ccc(S(=O)(=O)Nc2ccc3ncccc3c2[N+](=O)[O-])cc1`, the inhibition is -1.93% (inactive).

As for `Cc1ccc(S(=O)(=O)Nc2ccc3cc([N+](=O)[O-])ccc3c2[N+](=O)[O-])cc1`, the inhibition was -2.33% (inactive).

With `Cc1ccccc1NC1=C/C(=N\S(=O)(=O)c2cccs2)c2ccccc2C1=O`, the inhibition was 63.2% (inactive).

On to `CCc1ccc(S(=O)(=O)/N=C2\C=C(Nc3ccc(O)cc3)C(=O)c3ccccc32)cc1`, for which the inhibition was 8.96% (inactive).

As to `Cc1ccc(Nc2nnc(SC(C)C(=O)NCC3CCCO3)s2)cc1C` (centres undefined), the inhibition is 4.44% (inactive).

As for `CCc1ccc(N(C(=O)C(F)(F)F)C(C(=O)NC2CCCCC2)c2ccncc2)cc1` (centres undefined), the inhibition is 0.69% (inactive).

For `Cc1n[nH]c(C)c1CCCCOc1ccccc1[N+](=O)[O-]`, the inhibition was -3.29% (inactive). Moreover, under setting [1], the inhibition was -1.21%.

On to `CSc1nnc(C)c(=O)n1COC(=O)COc1ccccc1F`, for which the inhibition is 9.2% (inactive).

With `COc1ccc(CCn2c(C)c(C(C)=O)c3cc(OC(=O)c4ccco4)ccc32)cc1OC`, the inhibition was -1.6% (inactive).

Consider `COc1ccccc1-n1c(CNC(=O)c2ccc(S(=O)(=O)N3CCOCC3)cc2)n[nH]c1=S`, for which the inhibition is -4.46% (inactive).

`C=C(C)CN1C(=O)c2ccccc2C1=O`: the inhibition was 2.04% (inactive).

Take `CC(=O)N1N=C(c2ccc(C)o2)CC1c1ccc(Br)cc1` (centres undefined): the inhibition is -4.86% (inactive).

Regarding `COc1cc2c(cc1OC)C(COc1cccc(C(F)(F)F)c1)NCC2` (centres undefined), the inhibition was 6.97% (inactive).

As for `CCCCOc1ccc(C(=O)NCC(=O)NC2CC2)cc1`, the inhibition is 1.44% (inactive).

`CCOC(=O)c1nc[nH]c1C`: the inhibition was -4.86% (inactive).

Regarding `CC(C)c1ccc(-c2csc3nc[nH]c(=O)c23)cc1`, the inhibition is -4.66% (inactive).

Consider `Cc1ccc(S(=O)(=O)Nc2ccccc2-c2ccccc2)cc1`, for which the inhibition was -9.37% (inactive).

With `COc1ccc(S(=O)(=O)/N=C2\C=C(Nc3ccc(O)cc3)C(=O)c3ccccc32)cc1`, the inhibition was 10.3% (inactive).

As for `Cc1ccc(NC2=C/C(=N\S(=O)(=O)c3cccs3)c3ccccc3C2=O)c(C)c1`, the inhibition was 12.8% (inactive).

Take `Cc1ccc(S(=O)(=O)Nc2ccccc2C(N)=O)cc1`: the inhibition was -8.11% (inactive). Also, under setting [1], the inhibition is -8.21%.

As for `CC(=O)OC1(C)C=Cc2ccccc2C1=NS(=O)(=O)c1ccccc1` (centres undefined), the inhibition is 4% (inactive).

As for `CN1C/C(=N\S(=O)(=O)c2ccccc2)N(C)C1=O`, the inhibition is -4.44% (inactive).

As to `Cc1ccc(S(=O)(=O)/N=C2\C=C(NS(=O)(=O)c3ccccc3)C(=O)c3ccccc32)c(C)c1`, the inhibition was 13.1% (inactive).

With `O=[N+]([O-])c1cc(C(F)(F)F)ccc1-n1nnc2ccccc21`, the inhibition was 1.31% (inactive).

Turning to `Cc1cc2cc(CNC(=O)Nc3cccc(Cl)c3)ccc2n1C`, the inhibition was 22.2% (inactive).

`COCCNc1nnc(SCC(=O)NC(=O)c2ccc(Cl)cc2)s1`: the inhibition is 2.89% (inactive).

Turning to `COc1ccc(OC)c(NC(=O)c2cccc(N3C(=O)C4C5CCC(C5)C4C3=O)c2)c1` (centres undefined), the inhibition is -6.74% (inactive).

For the compound `CCOC(=O)CCC(NC(=O)CCC(=O)NC(CCC(=O)OCC)C(=O)OCC)C(=O)OCC` (centres undefined), the inhibition is -7.26% (inactive).

As for `O=C(CNC(=O)c1ccccc1F)NCCN1C(=O)S/C(=C\c2ccc3c(c2)OCO3)C1=O`, the inhibition is -1.45% (inactive).

In the case of `O=C(c1ccc(CS(=O)c2ccc(F)cc2)o1)N1CCN(C2CCCCC2)CC1` (centres undefined), the inhibition was -10.8% (inactive).

As to `Cc1[nH]c(=O)[nH]c(=O)c1CSc1nnc([C@@H](NC(=O)OC(C)(C)C)C(C)C)o1`, the inhibition was 0.56% (inactive).

With `CC(C)(C)c1ccc(S(=O)(=O)Nc2ccccn2)cc1`, the inhibition was 2.21% (inactive).

For `Cc1ccc(S(=O)(=O)/N=C2\C=C(Nc3ccc(O)cc3)C(=O)c3ccccc32)cc1`, the inhibition was -0.74% (inactive).

In the case of `C/C(=N\NS(=O)(=O)c1ccc(C(C)(C)C)cc1)c1ccccc1`, the inhibition is -0.98% (inactive).

For the compound `COC(=O)C(C(C)=O)C1=C/C(=N\S(=O)(=O)c2ccc(C)cc2)c2ccccc2C1=O` (centres undefined), the inhibition was -8.06% (inactive).

(Values after PubChem BioAssay AID588689 (Southern Research Specialized Biocontainment Screening …, 2011).)
